Screening results as filed in PubChem BioAssay.
SKKanGAS inh = SKKanGAS growth inhibition; S. pyogenes SKKanGAS, kanamycin growth, BacTiter-Glo, 6 h; actives 1.3% (n = 300,000); inhibition, % at 7.5 µM; AID 1662;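 active = mean replicate score, as percent of positive control median, at least 50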;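 also: strain carries kanamycin resistance gene driven by streptokinase promoter and grows in 40 µg/ml kanamycin; loss of luminescence reflects streptokinase promoter inhibition or plain growth inhibition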
MPTP inh = inhibitors of mitochondrial permeability transition pore; inhibition, % at 10 µM; actives 1.4% (n = 360,000); isolated mouse mitochondria, Ca2+ swelling absorbance, 30 min;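 active = inhibition of 50% or more, scaled per plate between neutral and stimulator controls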
Beta cell apopt = blocks beta cell apoptosis | protection from apoptosis, % (test concentration not listed) | AID 435005 | INS-1E cytokine-induced death, ATP luminescence, 48 h; percent of positive-control rescue, neutral wells zero | actives 0.8% (n = 300,000);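 active = Every replicate reaches about 75%, or at least half do and their mean reaches it too, limit read from the data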;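 also: higher means more ATP so stronger rescue from cytokine killing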
NR3A LBD binder = modulators (binders) of human NR3A ligand-binding domain | NR3A LBD differential scanning fluorimetry, Tm shift; 0% = protein alone, 100% = glycine-bound protein | Tm shift relative to glycine control, % at 25 µM | actives 2.5% (n = 340,000);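 active = melting temperature shift of at least 10% of the positive control shift, at one fixed dose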
CSC inhib = cancer stem cell inhibition. actives 1.1% (n = 300,000). AID 2717. cancer stem cell-like cells viability, luminescence. inhibition, % at 7.5 µM; in the data active = inhibition above about 75%; tested in HMLE shEcad cells
Mdm2 MdmX PPI = human Mdm2/MdmX binding inhibition; SaOS-2 split-luciferase Mdm2/MdmX complementation, luminescence; AID 485346; actives 3% (n = 330,000); inhibition, % at 8 µM;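 active = inhibition of at least 50% at 8 µM in the primary screen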
Target sequence (O15151 whole entry, looked up): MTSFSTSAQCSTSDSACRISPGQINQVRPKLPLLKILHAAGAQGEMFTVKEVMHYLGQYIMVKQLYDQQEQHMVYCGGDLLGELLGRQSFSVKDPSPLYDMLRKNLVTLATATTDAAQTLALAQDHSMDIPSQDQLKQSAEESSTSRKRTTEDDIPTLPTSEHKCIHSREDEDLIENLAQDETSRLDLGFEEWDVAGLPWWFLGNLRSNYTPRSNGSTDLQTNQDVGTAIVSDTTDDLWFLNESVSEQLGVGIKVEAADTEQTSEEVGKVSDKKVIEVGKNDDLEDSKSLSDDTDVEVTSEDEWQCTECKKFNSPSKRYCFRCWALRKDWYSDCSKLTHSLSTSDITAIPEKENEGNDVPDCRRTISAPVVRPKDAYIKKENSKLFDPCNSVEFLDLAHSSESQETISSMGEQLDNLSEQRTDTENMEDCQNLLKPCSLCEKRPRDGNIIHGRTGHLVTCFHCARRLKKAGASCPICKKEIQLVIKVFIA
Target sequence (Q00987 whole entry, looked up): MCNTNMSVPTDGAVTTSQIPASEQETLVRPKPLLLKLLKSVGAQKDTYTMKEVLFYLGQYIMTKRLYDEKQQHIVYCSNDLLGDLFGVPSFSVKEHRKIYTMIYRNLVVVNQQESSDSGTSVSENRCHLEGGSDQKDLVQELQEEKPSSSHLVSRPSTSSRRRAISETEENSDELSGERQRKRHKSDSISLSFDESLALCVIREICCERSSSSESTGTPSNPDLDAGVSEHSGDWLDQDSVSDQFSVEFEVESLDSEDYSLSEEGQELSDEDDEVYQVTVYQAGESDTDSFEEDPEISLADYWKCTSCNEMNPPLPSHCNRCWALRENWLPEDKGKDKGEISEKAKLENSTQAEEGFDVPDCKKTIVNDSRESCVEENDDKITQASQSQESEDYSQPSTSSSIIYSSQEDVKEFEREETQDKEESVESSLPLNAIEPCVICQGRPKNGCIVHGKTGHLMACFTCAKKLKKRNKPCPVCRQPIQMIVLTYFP
Mdm2 MdmX conf = human Mdm2/MdmX binding inhibition, confirmed; shares compounds with Mdm2 MdmX PPI; luminescent assay; inhibition, % at 8 µM; actives 55% (n = 10,000); AID 489028; in the data active = inhibition above about 40%
FLuc counter = counter-screen for Mdm2/MdmX inhibitors: full-length luciferase; inhibition, % at 8 µM; AID 504607; SaOS-2 full-length luciferase counterscreen, luminescence; shares compounds with Mdm2 MdmX PPI; actives 77% (n = 6,200);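 active = mean inhibition at 8 µM reaching about 37%, which flags the compound as non-specific, limit read from the data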;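 also: p53-null SaOS-2 cells with luciferase driven by a doxycycline-inducible promoter; compound on cells about two nights before reading with doxycycline added after day one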
Numbers stand for hits. Shown are actives, neighbours in structure and some others; about 6.9% of the full set was active somewhere.

How did COc1ccc(NC(=O)NC2(C)CCS(=O)(=O)C2)cc1 (stereo not given) do in these assays?
SKKanGAS inh: inactive; MPTP inh: inactive; NR3A LBD binder: inactive; Mdm2 MdmX PPI: inactive

Results for Cn1c(N)c(C(=O)COC(=O)/C=C/c2ccc(F)cc2)c(=O)n(C)c1=O ?
MPTP inh: inactive; Beta cell apopt: inactive; NR3A LBD binder: inactive; CSC inhib: inactive; Mdm2 MdmX PPI: inactive

Results for O=Cc1c[nH]c2ccc(S(=O)(=O)N3CCOCC3)cc12 ?
SKKanGAS inh: inactive; MPTP inh: inactive; NR3A LBD binder: inactive; Mdm2 MdmX PPI: inactive

What do the screens show for `CCOC(=O)c1c2c(n(-c3ccc(OC)cc3)c1C)C(=O)C(=O)c1ccccc1-2`?
MPTP inh: inactive; NR3A LBD binder: inactive

How did CCN1CCN(Cc2ccc(NC(=O)c3cc(NC(=O)N4CCNC4=O)cc(OC)c3)cc2C(F)(F)F)CC1 do in these assays?
SKKanGAS inh: inactive; MPTP inh: inactive; Beta cell apopt: inactive; NR3A LBD binder: inactive; CSC inhib: inactive; Mdm2 MdmX PPI: 76; Mdm2 MdmX conf: 50; FLuc counter: 68

Results for COc1ccc(CCn2c(=N)c(C(=O)NCC3CCCO3)cc3c(=O)n4cccc(C)c4nc32)cc1 (stereo not given) ?
SKKanGAS inh: inactive; MPTP inh: inactive; Beta cell apopt: inactive; NR3A LBD binder: inactive; CSC inhib: inactive; Mdm2 MdmX PPI: 53; Mdm2 MdmX conf: inactive

What do the screens show for `O=C1C=C(c2ccc3ccccc3c2)C[C@@H](c2ccc(F)cc2)C1`?
MPTP inh: inactive; Beta cell apopt: inactive; NR3A LBD binder: inactive; CSC inhib: inactive; Mdm2 MdmX PPI: 52.0; Mdm2 MdmX conf: inactive

What do the screens show for `CCOC(=O)N1CCN(S(=O)(=O)c2ccc(C(=O)Nc3nc4c(s3)CC(C)CC4)cc2)CC1` (stereo not given)?
SKKanGAS inh: inactive; MPTP inh: inactive; Beta cell apopt: inactive; NR3A LBD binder: inactive; CSC inhib: inactive; Mdm2 MdmX PPI: 78; Mdm2 MdmX conf: inactive

Results for Cc1ccccc1C(=O)Nc1ccnn1C1CCN(C(C)Cc2ccccc2F)CC1 (stereo not given) ?
SKKanGAS inh: inactive; MPTP inh: inactive; Beta cell apopt: inactive; NR3A LBD binder: inactive; CSC inhib: inactive; Mdm2 MdmX PPI: inactive

What do the screens show for `Cn1c(SCC(=O)Nc2cc(Cl)cc(Cl)c2)nnc1-c1ccc2nonc2c1`?
SKKanGAS inh: inactive; MPTP inh: inactive; Beta cell apopt: inactive; NR3A LBD binder: 45.4; CSC inhib: inactive; Mdm2 MdmX PPI: 70.7; Mdm2 MdmX conf: inactive

What do the screens show for `COc1cccc(-c2nc(-c3ccccc3)nc(N3CCN(C)CC3)c2C#N)c1`?
SKKanGAS inh: inactive; MPTP inh: inactive; Beta cell apopt: inactive; NR3A LBD binder: inactive; CSC inhib: inactive; Mdm2 MdmX PPI: 66; Mdm2 MdmX conf: 54; FLuc counter: 77

How did COc1ccc2nc(C)cc(N/N=C/c3ccc(F)cc3)c2c1 do in these assays?
SKKanGAS inh: inactive; MPTP inh: inactive; Beta cell apopt: 107; NR3A LBD binder: inactive; CSC inhib: 106; Mdm2 MdmX PPI: 100; Mdm2 MdmX conf: 100; FLuc counter: 51

What do the screens show for `CCC(C)CCN1C(Nc2ccccc2)=NC[C@@H]1Cc1ccccc1` (stereo not given in full)?
SKKanGAS inh: inactive; MPTP inh: inactive; Beta cell apopt: inactive; NR3A LBD binder: inactive; CSC inhib: inactive; Mdm2 MdmX PPI: inactive

How did C/C(=N\Nc1cc(N2CCOCC2)ncn1)c1cccc([N+](=O)[O-])c1 do in these assays?
SKKanGAS inh: inactive; MPTP inh: inactive; Beta cell apopt: inactive; NR3A LBD binder: inactive; Mdm2 MdmX PPI: 60.4; Mdm2 MdmX conf: inactive

What do the screens show for `COC(=O)N=Nc1c(O)[nH]c2ccc(Br)cc12`?
SKKanGAS inh: inactive; MPTP inh: inactive; Beta cell apopt: inactive; NR3A LBD binder: inactive; CSC inhib: inactive; Mdm2 MdmX PPI: inactive

How did NCCCNc1nc(N)c([N+](=O)[O-])c(NC2CCCCC2)n1 do in these assays?
SKKanGAS inh: inactive; MPTP inh: inactive; Beta cell apopt: inactive; NR3A LBD binder: inactive; CSC inhib: inactive; Mdm2 MdmX PPI: 72.8; Mdm2 MdmX conf: 69.5; FLuc counter: 56.2
